Measurements as given in the supplement of paper PMC10646978.
± gives the standard deviation.

These molecules were tested on RAW-Dual (murine macrophage reporter line) (assay: NF-kB reporter (SEAP) activity fold change vs agonist alone; higher = enhanced NF-kB activity). Details: modulator concentration 10 µM; agonist: LPS 0.1 ug/mL.
In short: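 Overnight stimulation with a PRR agonist followed pre-incubation for 1 hour at 37 °C with compound at 10 μM final. This was done in RAW-Dual murine macrophage reporter cells seeded at 50 000 per well in 384-well plates. NF-κB (SEAP, QUANTI-Blue absorbance at 620 nm) and IRF (Lucia luciferase, QUANTI-Luc luminescence) were read from the supernatant. Each reporter's fold change relative to the mean agonist-only control on the same plate was averaged over replicate plates.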

Question: For `CCc1c(C)nc(-n2nc(C)cc2NC(=O)CSCc2ccccc2)[nH]c1=O`, which NF-kB reporter is on record?
Answer: 0.603 ± 0.082

Question: `COC(=O)Nc1nc2cc(S(=O)c3ccccc3)ccc2[nH]1` (centres undefined) [Prestw-1459] was tested. Which NF-kB reporter did it give?
Answer: 0.896 ± 0.079

Question: With `Cc1[nH]c2ccccc2c1CCNCc1ccc(/C=C/C(=O)NO)cc1` as the molecule, how does the NF-kB reporter read?
Answer: 1.58 ± 0.1

Question: With `O=C(CSc1nc(-c2ccccc2)c(-c2ccccc2)[nH]1)N1CCOCC1` as the molecule, how does the NF-kB reporter read?
Answer: 1.08 ± 0.16

Question: `O=[N+]([O-])c1ccc2nc(S)sc2c1` was tested. Which NF-kB reporter did it give?
Answer: 1.11 ± 0.15

Question: With `Cc1n[nH]c(C)c1CCC(=O)NC1CCC(F)(F)CC1` as the molecule, how does the NF-kB reporter read?
Answer: 1.04 ± 0.12

Question: `O=C(Nc1nc2ccc(Cl)cc2s1)c1ccc(Br)s1` was tested. Which NF-kB reporter did it give?
Answer: 0.927 ± 0.072

Question: `CC1(C)[C@H](C(=O)O)N2C(=O)C[C@H]2S1(=O)=O` was tested. Which NF-kB reporter did it give?
Answer: 1.05 ± 0.079

Question: With `NCC(=O)O` as the molecule, how does the NF-kB reporter read?
Answer: 0.999 ± 0.064

Question: How did the NF-kB reporter turn out when `Br.C=CCn1c(=N)n(CC(=O)c2cccc([N+](=O)[O-])c2)c2ccccc21` was run?
Answer: 0.997 ± 0.057

Question: Which NF-kB reporter does the source give for `Cc1cc(OC2CCN(C(=O)c3csc(C)n3)CC2)nc(C)n1` here?
Answer: 1.11 ± 0.095

Question: Which NF-kB reporter does the source give for `Ic1ccc(N=Cc2ccc(C=Nc3ccc(I)cc3)cc2)cc1` here?
Answer: 0.868 ± 0.083

Question: Which NF-kB reporter does the source give for `O=Cc1ccc(OC(=O)c2cccc(C(=O)Oc3ccc(C=O)cc3)c2)cc1` here?
Answer: 0.851 ± 0.052

Question: For `COc1ccc(-c2[nH]c(-c3ccccc3)nc2SCC(=O)NC2CCCC2)cc1`, which NF-kB reporter is on record?
Answer: 1.07 ± 0.069

Question: How did the NF-kB reporter turn out when `CCN(C=Nc1sc2c(c1C#N)CC(C)(C)NC2(C)C)CC` was run?
Answer: 0.93 ± 0.054

Question: With `CCOC(=O)N1CCC(=C2c3ccc(Cl)cc3CCc3cccnc32)CC1` as the molecule, how does the NF-kB reporter read?
Answer: 1.09 ± 0.21

Question: With `Cc1cc(OCC(=O)Nc2ccccc2-c2ccccc2)ccc1Br` as the molecule, how does the NF-kB reporter read?
Answer: 0.888 ± 0.06

Question: `NC(CO)(CO)CO.O=C(c1ccccc1)c1ccc2n1CCC2C(=O)O` (centres undefined) was tested. Which NF-kB reporter did it give?
Answer: 1.05 ± 0.087

Question: With `O=C(Nc1cc(C(F)(F)F)cc(C(F)(F)F)c1)c1cc2ccccc2o1` as the molecule, how does the NF-kB reporter read?
Answer: 1.05 ± 0.08

Question: `CC(=O)Nc1ccc(S(=O)(=O)N2CCCc3ccccc32)cc1` was tested. Which NF-kB reporter did it give?
Answer: 0.888 ± 0.081

Question: For `CN(C)CCCN1c2ccccc2CCc2ccc(Cl)cc21.Cl`, which NF-kB reporter is on record?
Answer: 1.15 ± 0.43

Question: `CCCCOc1ccc(C(=O)Nc2cc(-c3nc4ccccc4o3)ccc2OC)cc1` was tested. Which NF-kB reporter did it give?
Answer: 1.08 ± 0.089

Question: `CCOC(=O)c1c(N)sc(C(=O)N2CCCC(C(N)=O)C2)c1C` (centres undefined) was tested. Which NF-kB reporter did it give?
Answer: 0.873 ± 0.095

Question: For `Cn1nc(CNC(=O)c2cccc3ccccc23)cc1C1CC1`, which NF-kB reporter is on record?
Answer: 0.852 ± 0.065

Question: `CCOc1ccc(CN(CCc2ccc3c(c2)OCO3)Cc2cccc3ccccc23)cc1` was tested. Which NF-kB reporter did it give?
Answer: 0.888 ± 0.074

Question: For `Cc1cnc(C(=O)O)c[n+]1[O-]`, which NF-kB reporter is on record?
Answer: 0.988 ± 0.074

Question: For `O=S(=O)(c1ccc(F)cc1)N1CCC(c2nc3ccccc3[nH]2)CC1`, which NF-kB reporter is on record?
Answer: 1.08 ± 0.082

Question: For `O=C(Cn1cnc(-c2ccc(Cl)cc2)cc1=O)N1CCOCC1`, which NF-kB reporter is on record?
Answer: 0.924 ± 0.047

Question: How did the NF-kB reporter turn out when `O=C(C=Cc1ccc(O)cc1)c1ccc(O)cc1O` was run?
Answer: 1.09 ± 0.054

Question: For `Cc1cc(OC2CCN(S(=O)(=O)CCc3ccccc3)C2)cc(=O)n1C` (centres undefined), which NF-kB reporter is on record?
Answer: 0.929 ± 0.088

Question: Which NF-kB reporter does the source give for `CCCC(=O)Nc1ccc(N2CCCCC2)cc1` here?
Answer: 0.901 ± 0.046

Question: Which NF-kB reporter does the source give for `CN(C)CCOC(c1ccc(Cl)cc1)c1ccccn1.O=C(O)/C=C\C(=O)O` (centres undefined) here?
Answer: 1.14 ± 0.19

Question: How did the NF-kB reporter turn out when `CS(=O)(=O)Nc1cccc(F)c1` was run?
Answer: 1.08 ± 0.074

Question: For `CCOc1ccc(N=Cc2c(Nc3ccc(OCC)cc3)nc3ccccn3c2=O)cc1`, which NF-kB reporter is on record?
Answer: 0.984 ± 0.13

Question: How did the NF-kB reporter turn out when `Cc1cnc2c(c1SCC(=O)N1CCc3ccccc31)c(=O)n(C)c(=O)n2C` was run?
Answer: 1.22 ± 0.18

Question: With `CCOC(=O)c1ccc(N2C(=O)CC(N3CCN(c4ccc([N+](=O)[O-])cc4)CC3)C2=O)cc1` (centres undefined) as the molecule, how does the NF-kB reporter read?
Answer: 1.08 ± 0.066

Question: `CS(=O)(=O)C1CC2CCC(C1)N2C(=O)c1cccc(Oc2ccc(F)cc2)c1` (centres undefined) was tested. Which NF-kB reporter did it give?
Answer: 1.13 ± 0.097

Question: How did the NF-kB reporter turn out when `Cn1ccc(C(=O)Nc2nc(C(C)(C)C)cs2)n1` was run?
Answer: 1 ± 0.082

Question: `NC(=S)c1cc2ccc(O)cc2oc1=O` was tested. Which NF-kB reporter did it give?
Answer: 1.01 ± 0.082
